Assay outcomes as filed in PubChem BioAssay.
A selection: hits, their analogues and other compounds. The true share with any hit is near 3.6%.
Pf apPOL inh: Pf-apPOL DNA polymerase inhibition. Recombinant Pf-apPOL, molecular beacon fluorescence, 1.5 h. inhibition, % at 10 µM. 210,000 tested, 0.25% active
mHTT CaM bind: inhibitors of human mutant huntingtin-calmodulin interaction. AlphaScreen His-mHTT/GST-CaM binding, luminescence. inhibition, % at 15 µM. 190,000 tested, 3.6% active. AID 1671202. P42858;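 note: 0% = both proteins with DMSO and 100% = one protein alone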
Numbers without * were called inactive; . = no result given. Cut-off read from the data, not from the text of the source: active = inhibition above about 50%; inactive = the rest.

SMILES	Pf apPOL inh	mHTT CaM bind
O=C(NCC(=O)N1CCOCC1)c1c[nH]c2ccccc12	-5	-14
Cc1ccc(C(=O)N2CC(=O)Nc3ccc(F)cc3C2c2ccc(F)cc2)cc1C (stereo not drawn)	-3	11
CCCCCCCCCn1c[n+](CCCCCCCCC)c2cc(C)c(C)cc21	.	100*
O=C(CSc1ccc(F)cc1)Nc1cc(-c2ccco2)nn1CCO	-3	69*
CC(C)c1ccc(NC(=O)C2CCCN(C(=O)c3cccc(Cl)c3)C2)cc1 (stereo not drawn)	-7	28
O=C1OC(c2ccccc2Br)=N/C1=C\c1cccc(F)c1	-3	29
Cc1ccc(C2CC(c3ccc(C)cc3C)=NN2C(=O)CN2CCOCC2)cc1 (stereo not drawn)	-6	76*
CC(C)(C)c1csc(NC(=O)c2ccccc2Cl)n1	0	-26
OC[C@@H]1[C@@H](c2ccc(F)cc2)C(c2ccc(F)cc2)=NN1c1ccccc1	-6	89*
CC(=O)Nc1ccc(Cl)c2c1C(=O)c1ccccc1C2=O	10	5
CCCn1c(=O)c(C(=O)NCc2ccccc2Cl)c(O)c2ccccc21	-4	4
O=C(NCc1ccc2[nH]c3c(c2c1)CCCC3)C12CC3CC(CC(C3)C1)C2	-6	98*
CCN1c2cc(C)ccc2-n2cccc2C12CCN(C(=O)Nc1cccc(C)c1)CC2	5	66*
O=C1/C(=C/c2ccc([N+](=O)[O-])cc2)C=C(c2ccccc2)N1c1ccccc1	-4	4
O=C(Nc1cccc(-c2nc3ncccc3o2)c1)c1cccc(Cl)c1Cl	-8	20
COc1cc(NC(=O)N2CCn3cccc3C2Cc2ccccc2)cc(OC)c1 (stereo not drawn)	-6	27
CCN(CCNC(=O)c1c[nH]n2c(=O)c(Cc3ccccc3F)c(C)nc12)c1ccccc1	-23	79*
